In PubChem BioAssay (EPA / NIEHS):
The source holds several records for some structures; these can differ, active in one and inactive in another. Activity calls are given as the source filed them. The calls were made as follows: active = hit-call score of the fitted dose curve at least 0.9, where 1 is the maximum; inactive = score below 0.9.

Key:
[1] = ATG_M_61_CIS: Attagene CIS-FACTORIAL HepG2 Assay for M61 Transcription Factor (Internal Marker) (AID 2282937); conditions: HepG2 Attagene CIS-FACTORIAL M61 internal marker reporter; actives raise or lower the signal
Method in brief: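 Using transiently transfected HepG2 liver cells, reporter transcript levels were assessed 24 h post-dosing by RT-PCR and capillary electrophoresis. Changes in either direction were fitted relative to DMSO controls.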

[2] = ATG_EGR_CIS: Attagene CIS-FACTORIAL HepG2 Assay for human Early Growth Response 1 (EGR1) (AID 2282938); conditions: HepG2 Attagene CIS-FACTORIAL EGR reporter mRNA; actives raise or lower the signal
Method in brief: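 Fluorescent capillary-electrophoresis signal of reporter cDNA fragments serves as read-out. HepG2 cells bear transiently transfected cis-promoter reporter units and are exposed 24 h; gain- or loss-of-signal is fitted against DMSO.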

[3] = ATG_M_19_CIS: Attagene CIS-FACTORIAL HepG2 Assay for M19 Transcription Factor (Internal Marker) (AID 2282939); conditions: HepG2 Attagene CIS-FACTORIAL M19 internal marker reporter; actives raise or lower the signal
Method in brief: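 Background-control endpoint from a multiplexed HepG2 reporter panel. Cells carrying cis-regulated reporter constructs are treated 24 h, then reporter transcripts are amplified, fluorescently labelled and sized by capillary electrophoresis. DMSO defines baseline.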

[4] = ATG_Ets_CIS: Attagene CIS-FACTORIAL HepG2 Assay for human Erythroblast Transformation Specific (ETS) (AID 2282941); conditions: HepG2 ETS cis-reporter transcription, actives raise or lower the signal
Method in brief: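 Cis-regulated reporter mRNA induction in HepG2 (transient transfection), 24 h exposure, RT-PCR plus capillary electrophoresis detection; DMSO serves as negative control and baseline.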

[5] = target: Hepatocyte nuclear factor 3-beta (Homo sapiens) (UniProt Q9Y261); experiment: ATG_FoxA2_CIS: Attagene CIS-FACTORIAL HepG2 Assay for human Forkhead box A2 (FOXA2) (AID 2282942); conditions: HepG2 cis-reporter transcription factor activity, 24 h; actives raise or lower the signal
Method in brief: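 Fluorescence signal of reporter cDNA fragments, separated by capillary electrophoresis, reflects endogenous transcription factor activity in transfected HepG2 after 24 h. Both increases and decreases fitted against DMSO.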

[6] = ATG_GATA_CIS: Attagene CIS-FACTORIAL HepG2 Assay for human GATA Binding Protein (AID 2282944); conditions: HepG2 GATA cis-element reporter, Attagene multiplex mRNA; actives raise or lower the signal
Method in brief: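 Endogenous transcription factor activity was captured through cis-promoter-driven reporters in transfected HepG2 cells. After 24 h exposure, reporter transcripts were quantified by RT-PCR with fluorescent capillary electrophoresis, and responses fitted both directions against DMSO.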

[7] = ATG_ISRE_CIS: Attagene CIS-FACTORIAL HepG2 Assay for human Interferon Regulatory Factor 1 (IRF1) binding to an Interferon-Stimulated Response Element (ISRE) (AID 2282948); conditions: HepG2 ISRE cis-reporter (Attagene), mRNA transcription readout; actives raise or lower the signal
Method in brief: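 Multiplexed mRNA reporter readout in human liver HepG2 cells: cis-element-driven reporters transfected, compound added for 24 h, transcripts amplified, fluorescently labelled and sized by capillary electrophoresis; curve fitting bidirectional against DMSO.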

[8] = ATG_M_32_CIS: Attagene CIS-FACTORIAL HepG2 Assay for M32 Transcription Factor (Internal Marker) (AID 2282949); conditions: HepG2 Attagene cis-factorial M32 reporter, mRNA; actives raise or lower the signal;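 also: background control marker of the multiplexed CIS panel rather than a real target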
Method in brief: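 HepG2 human liver cells transiently transfected with cis-promoter-driven multiple reporter transcription units, dosed 24 h. Reporter mRNA quantified by RT-PCR, FAM-labelled primer extension, HpaI digest and capillary electrophoresis; bidirectional fit versus DMSO baseline.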

[9] = ATG_M_06_CIS: Attagene CIS-FACTORIAL HepG2 Assay for M06 Transcription Factor (Internal Marker) (AID 2282950); conditions: HepG2 Attagene CIS-FACTORIAL M06 internal marker reporter; actives raise or lower the signal
Method in brief: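 Steps: transfect HepG2 with multiplexed cis-element reporter constructs; dose chemical 24 h; extract RNA with DNase treatment; reverse-transcribe, PCR-amplify, 6-FAM label, HpaI digest; separate fragments by capillary electrophoresis. Activity fitted both directions versus DMSO.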

[10] = target: Hypoxia-inducible factor 1-alpha (Homo sapiens) (UniProt Q16665); experiment: ATG_HIF1a_CIS: Attagene CIS-FACTORIAL HepG2 Assay for human Hypoxia Inducible Factor 1 (HIF1A) (AID 2282951); conditions: HepG2 Attagene cis-factorial HIF1a reporter transcription; actives raise or lower the signal
Method in brief: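 Endogenous-TF cis reporter readout, human HepG2 cells, 24 h incubation; mRNA detected via RT-PCR and capillary electrophoresis fluorescence; DMSO-normalised bidirectional fitting.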

[11] = target: Hepatocyte nuclear factor 6 (Homo sapiens) (UniProt Q9UBC0); experiment: ATG_HNF6_CIS: Attagene CIS-FACTORIAL HepG2 Assay for human Hepatocyte Nuclear Factor 6 (HNF6) (AID 2282952); conditions: HepG2 Attagene cis-factorial HNF6 reporter transcription; actives raise or lower the signal
Method in brief: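 Endogenous factor activity read in transiently transfected HepG2 via promoter-regulated reporter transcripts. RNA harvested 24 h post-dosing, reverse-transcribed, PCR-amplified, FAM-labelled, HpaI-digested and resolved by capillary electrophoresis; fitted in both directions against DMSO.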

[12] = target: Heat shock factor protein 1 (Homo sapiens) (UniProt Q00613); experiment: ATG_HSE_CIS: Attagene CIS-FACTORIAL HepG2 Assay for human Heat Shock Transcription Factor 1 (HSE) (AID 2282953); conditions: HepG2 HSE cis-reporter, Attagene RNA transcription; actives raise or lower the signal
Method in brief: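 Cells were transfected with cis-element-driven reporter constructs, dosed for 24 h, then total RNA was reverse-transcribed and reporter cDNA amplified, FAM-labelled and digested with HpaI. Fragments were resolved by capillary electrophoresis; gain or loss was fitted against DMSO.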

[13] = ATG_PBREM_CIS: Attagene CIS-FACTORIAL HepG2 Assay for human Phenobarbital-responsive Enhancer Module (PBREM) (AID 2282955); conditions: HepG2 PBREM cis-reporter, Attagene multiplexed transcription; actives raise or lower the signal
Method in brief: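 Readout: reporter mRNA, fluorescent RT-PCR fragments separated by capillary electrophoresis. System: HepG2 transiently transfected with cis-regulated reporter units. Exposure: 24 h. Analysis: bidirectional, DMSO baseline.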

[14] = target: Paired box protein Pax-6 (Homo sapiens) (UniProt P26367); experiment: ATG_Pax6_CIS: Attagene CIS-FACTORIAL HepG2 Assay for human Paired Box 6 (PAX6) (AID 2282956); conditions: HepG2 CIS-FACTORIAL PAX6 reporter transcription, RNA readout; actives raise or lower the signal
Method in brief: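 Fluorescent RT-PCR products separated by capillary electrophoresis report PAX6-linked promoter mRNA in HepG2 cells 24 h post-dose. Curves fitted bidirectionally, DMSO as negative control.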

[15] = ATG_ERE_CIS: Attagene CIS-FACTORIAL HepG2 Assay for Estrogen Response Element (ERE) (AID 2282940); conditions: HepG2 ERE cis-reporter, Attagene RNA transcript; actives raise or lower the signal
Method in brief: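 Cells used were human hepatoma HepG2, transfected with multiple reporter transcription units under cis-regulatory promoters. Reporter mRNA, read 24 h post-dosing via fluorescent RT-PCR products on capillary electrophoresis, was fitted bidirectionally relative to DMSO.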

[16] = target: Bile acid receptor (Homo sapiens) (UniProt Q96RI1); experiment: ATG_IR1_CIS: Attagene CIS-FACTORIAL HepG2 Assay for human Nuclear Receptor Subfamily 1 Group H Member 4 (NR1H4), IR1 submotif (AID 2282946); conditions: IR1 reporter transcription, actives raise or lower the signal
Method in brief: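 Readout: reporter transcript levels by RT-PCR with fluorescent capillary electrophoresis, from HepG2 cells transiently transfected with multiplexed cis-regulated reporters and dosed 24 h. Gain- or loss-of-signal fitted versus DMSO negative control.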

[17] = ATG_GRE_CIS: Attagene CIS-FACTORIAL HepG2 Assay for human Glucocorticoid Response Elements (GRE) (AID 2282947); conditions: HepG2 GRE cis-reporter, Attagene multiplex mRNA; actives raise or lower the signal
Method in brief: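 Cells (HepG2) bearing transfected cis-promoter reporter transcription units were treated with chemical for 24 hours. Reporter mRNA was measured via RT-PCR with capillary electrophoresis, and activity was fitted in both directions relative to DMSO.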

[18] = ATG_FoxO_CIS: Attagene CIS-FACTORIAL HepG2 Assay for human Forkhead box O (FoxO) (AID 2282943); conditions: HepG2 Attagene cis-reporter, FoxO element, mRNA; actives raise or lower the signal
Method in brief: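 24 h chemical exposure, HepG2 with transient cis-MRTU transfection. RNA extraction, oligo(dT) RT, reporter-specific PCR, primer-extension labelling, HpaI digestion, CE fragment analysis; bidirectional fit, DMSO baseline.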

[19] = ATG_MRE_CIS: Attagene CIS-FACTORIAL HepG2 Assay for human Metal Responsive Element (MRE) (AID 2282954); conditions: HepG2 MRE cis-reporter transcription, Attagene multiplex; actives raise or lower the signal
Method in brief: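 Cells were transfected with cis-promoter reporter transcription units, then dosed for 24 h. RNA was reverse-transcribed, amplified, fluorescently labelled and resolved by capillary electrophoresis, and activity was fitted in both directions relative to DMSO.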

Sequence of Hypoxia-inducible factor 1-alpha (Homo sapiens) (Q16665 whole entry, looked up): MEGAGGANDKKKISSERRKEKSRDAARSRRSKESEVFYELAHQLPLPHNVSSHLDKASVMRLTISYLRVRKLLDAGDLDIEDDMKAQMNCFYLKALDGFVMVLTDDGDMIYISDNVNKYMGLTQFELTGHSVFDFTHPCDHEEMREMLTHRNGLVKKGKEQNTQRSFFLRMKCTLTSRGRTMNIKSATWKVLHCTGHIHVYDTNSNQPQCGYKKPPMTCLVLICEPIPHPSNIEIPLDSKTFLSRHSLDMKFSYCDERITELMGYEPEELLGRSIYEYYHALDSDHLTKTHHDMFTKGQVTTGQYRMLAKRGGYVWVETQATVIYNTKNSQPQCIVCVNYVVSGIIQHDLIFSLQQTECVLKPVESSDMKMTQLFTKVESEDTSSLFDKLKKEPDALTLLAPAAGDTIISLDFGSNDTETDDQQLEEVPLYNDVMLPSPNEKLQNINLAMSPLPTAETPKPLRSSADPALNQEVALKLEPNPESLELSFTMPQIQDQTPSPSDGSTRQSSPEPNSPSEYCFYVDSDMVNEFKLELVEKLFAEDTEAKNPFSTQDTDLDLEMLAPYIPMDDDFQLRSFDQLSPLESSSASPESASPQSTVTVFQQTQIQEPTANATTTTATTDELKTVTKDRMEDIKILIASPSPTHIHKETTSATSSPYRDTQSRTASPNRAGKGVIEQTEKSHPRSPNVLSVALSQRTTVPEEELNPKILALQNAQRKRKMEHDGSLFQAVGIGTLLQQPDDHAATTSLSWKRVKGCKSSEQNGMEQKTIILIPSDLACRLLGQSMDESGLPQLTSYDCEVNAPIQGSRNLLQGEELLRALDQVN
Sequence of Heat shock factor protein 1 (Homo sapiens) (Q00613 whole entry, looked up, the tested form may be a part): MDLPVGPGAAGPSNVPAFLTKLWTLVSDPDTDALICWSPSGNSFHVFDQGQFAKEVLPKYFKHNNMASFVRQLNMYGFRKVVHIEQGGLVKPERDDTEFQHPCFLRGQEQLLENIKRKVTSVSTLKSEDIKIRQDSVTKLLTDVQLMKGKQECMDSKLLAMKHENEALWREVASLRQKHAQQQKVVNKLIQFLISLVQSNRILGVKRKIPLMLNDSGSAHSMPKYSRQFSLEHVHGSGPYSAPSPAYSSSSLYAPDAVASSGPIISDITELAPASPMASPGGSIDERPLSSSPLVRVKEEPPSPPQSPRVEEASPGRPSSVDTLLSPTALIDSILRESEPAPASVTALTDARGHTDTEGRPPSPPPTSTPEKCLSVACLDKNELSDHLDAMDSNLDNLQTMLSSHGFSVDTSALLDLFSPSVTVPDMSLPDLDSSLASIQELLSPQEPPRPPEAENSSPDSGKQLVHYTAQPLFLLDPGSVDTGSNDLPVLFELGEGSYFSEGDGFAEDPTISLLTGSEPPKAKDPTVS
Sequence of Bile acid receptor (Homo sapiens) (Q96RI1 whole entry, looked up): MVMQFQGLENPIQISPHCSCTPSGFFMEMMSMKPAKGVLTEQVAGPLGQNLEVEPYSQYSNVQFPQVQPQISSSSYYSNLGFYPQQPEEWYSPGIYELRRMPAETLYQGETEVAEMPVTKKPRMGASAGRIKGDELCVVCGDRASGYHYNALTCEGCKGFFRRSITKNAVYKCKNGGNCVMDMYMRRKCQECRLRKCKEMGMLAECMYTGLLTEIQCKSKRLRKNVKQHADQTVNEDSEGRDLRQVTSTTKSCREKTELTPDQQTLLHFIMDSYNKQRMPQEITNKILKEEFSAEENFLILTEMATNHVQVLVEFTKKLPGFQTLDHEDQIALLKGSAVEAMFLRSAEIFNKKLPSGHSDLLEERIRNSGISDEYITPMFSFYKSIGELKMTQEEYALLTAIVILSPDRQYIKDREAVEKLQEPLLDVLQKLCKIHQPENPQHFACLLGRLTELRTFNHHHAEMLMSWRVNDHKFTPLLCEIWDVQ
Sequence of Paired box protein Pax-6 (Homo sapiens) (P26367 whole entry, looked up): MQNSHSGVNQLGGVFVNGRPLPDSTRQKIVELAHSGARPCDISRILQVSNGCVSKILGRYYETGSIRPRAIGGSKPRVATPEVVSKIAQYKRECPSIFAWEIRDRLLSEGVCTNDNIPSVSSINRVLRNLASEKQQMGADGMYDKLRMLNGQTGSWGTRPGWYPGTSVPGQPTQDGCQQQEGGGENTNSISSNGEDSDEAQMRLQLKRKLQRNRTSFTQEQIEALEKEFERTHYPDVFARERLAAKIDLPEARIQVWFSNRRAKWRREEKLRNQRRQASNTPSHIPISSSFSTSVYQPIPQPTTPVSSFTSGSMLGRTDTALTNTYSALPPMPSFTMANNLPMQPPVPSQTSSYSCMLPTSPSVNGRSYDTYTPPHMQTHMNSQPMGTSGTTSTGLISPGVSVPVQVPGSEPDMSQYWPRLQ
Sequence of Hepatocyte nuclear factor 3-beta (Homo sapiens) (Q9Y261 whole entry, looked up, the tested form may be a part): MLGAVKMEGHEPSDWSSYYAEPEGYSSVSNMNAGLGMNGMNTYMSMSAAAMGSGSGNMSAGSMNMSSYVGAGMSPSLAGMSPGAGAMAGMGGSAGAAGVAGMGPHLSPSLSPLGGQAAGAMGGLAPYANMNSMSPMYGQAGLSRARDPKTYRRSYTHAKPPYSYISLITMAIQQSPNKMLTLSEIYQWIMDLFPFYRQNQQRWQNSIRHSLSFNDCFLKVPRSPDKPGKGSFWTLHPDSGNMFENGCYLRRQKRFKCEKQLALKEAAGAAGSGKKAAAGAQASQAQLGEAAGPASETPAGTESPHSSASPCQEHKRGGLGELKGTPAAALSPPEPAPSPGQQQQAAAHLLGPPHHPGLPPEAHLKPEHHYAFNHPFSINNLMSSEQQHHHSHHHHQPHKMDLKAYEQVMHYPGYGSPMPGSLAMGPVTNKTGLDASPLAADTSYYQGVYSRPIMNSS
Sequence of Hepatocyte nuclear factor 6 (Homo sapiens) (Q9UBC0 whole entry, looked up): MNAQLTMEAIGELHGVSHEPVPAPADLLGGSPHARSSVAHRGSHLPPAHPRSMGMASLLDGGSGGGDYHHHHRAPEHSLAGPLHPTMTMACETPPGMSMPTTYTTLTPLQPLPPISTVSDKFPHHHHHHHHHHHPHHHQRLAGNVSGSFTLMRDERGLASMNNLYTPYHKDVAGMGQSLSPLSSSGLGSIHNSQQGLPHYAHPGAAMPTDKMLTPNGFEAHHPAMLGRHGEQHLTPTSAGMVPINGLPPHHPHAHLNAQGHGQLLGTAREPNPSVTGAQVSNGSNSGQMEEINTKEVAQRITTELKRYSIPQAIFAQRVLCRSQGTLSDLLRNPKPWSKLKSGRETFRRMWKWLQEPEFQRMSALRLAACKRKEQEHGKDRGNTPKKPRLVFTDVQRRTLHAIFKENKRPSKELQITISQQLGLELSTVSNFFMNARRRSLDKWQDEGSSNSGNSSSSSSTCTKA

Structure (SMILES) | outcome [1] | outcome [2] | outcome [3] | outcome [4] | outcome [5] | outcome [6] | outcome [7] | outcome [8] | outcome [9] | outcome [10] | outcome [11] | outcome [12] | outcome [13] | outcome [14] | outcome [15] | outcome [16] | outcome [17] | outcome [18] | outcome [19] | AC50 [14]
CCNc1nc(N)nc(Cl)n1 | inactive | inactive | inactive | inactive | inactive | inactive | inactive | inactive | inactive | inactive | inactive | inactive | inactive | inactive | – | – | – | – | – | –
CCOC(=O)C(C)Oc1ccc(Oc2cnc3cc(Cl)ccc3n2)cc1 (configuration not stated) | inactive | inactive | inactive | – | inactive | inactive | inactive | inactive | inactive | inactive | inactive | – | inactive | inactive | inactive | inactive | inactive | – | – | –
CCOC(=O)c1ccc(O)cc1 | inactive | inactive | inactive | – | inactive | inactive | inactive | inactive | inactive | inactive | inactive | inactive | inactive | inactive | – | inactive | inactive | inactive | inactive | 100 µM (active)
